Bioassay records from PubChem.
Hits are enriched below; roughly 11% of the tested compounds scored in any of these assays.
JMJD2A Tudor = qHTS Assay for Inhibitors of JMJD2A-Tudor Domain; 390,000 tested, 4.4% active; AlphaScreen JMJD2A-Tudor / H3K4me3 peptide binding; Potency, µM (doses to about 114 µM), for inactives: at the highest dose activity change, negative = inhibition, usual class: inhibitors; AID 504339, 2011; Lysine-specific demethylase 4A (Homo sapiens), O75164; further: on the % scale 0 is the no-effect control and ±100 the full control effect; nearly all actives have a fitted effect of over 50% in size
G9a block = qHTS Assay for Inhibitors of Histone Lysine Methyltransferase G9a; Histone-lysine N-methyltransferase EHMT2 (Homo sapiens), Q96KQ7; G9a H3K9 monomethylation, AlphaScreen, 2 h; Potency, µM (series often up to 102 µM), for inactives: at the highest dose activity, negative = inhibition, hits mostly inhibitors; 350,000 tested, 8.8% active; AID 504332, 2011; further: on the % scale 0 is the no-effect control and ±100 the full control effect; nearly all actives have a fitted effect of over 75% in size
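Signal arises when biotinylated H3K9 peptide, once monomethylated, bridges streptavidin donor and antibody-captured acceptor beads. Enzyme at 20 nM was preincubated 15 min with test compounds; peptide 500 nM and SAM 20 uM then reacted for 2 h.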
L3MBTL1 inh = qHTS Assay for the Inhibitors of L3MBTL1; Lethal(3)malignant brain tumor-like protein 1 (Homo sapiens), Q9Y468; AlphaScreen L3MBTL1–H3K9me1 peptide binding; Potency, µM (series often up to 57.1 µM), inactives show top-dose activity, negative = inhibition, hits mostly inhibitors; 230,000 tested, 0.66% active; AID 485360, 2010; further: on the % scale 0 is the no-effect control and ±100 the full control effect; nearly all actives have a fitted effect of over 60% in size
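Read-out is AlphaScreen signal from streptavidin donor and nickel chelate acceptor beads (10 ug/mL final each) bridging L3MBTL1 (50 nM) and biotinylated K9-monomethylated H3(1-15) peptide (75 nM), after 30 min compound exposure at room temperature.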
HP1b binding inh = HTS for Inhibitors of HP1-beta Chromodomain Interactions with Methylated Histone Tails | Chromobox protein homolog 1 (Homo sapiens), P83916 | AlphaScreen HP1-beta / biotin-H3K9me3 peptide binding | Potency, µM (top dose mostly 114 µM), without a hit: at the highest dose activity change, negative = inhibition, hits mostly inhibitors | 390,000 tested, 0.56% active | AID 540317, 2011; further: nearly all actives have a fitted effect of over 70% in size
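AlphaScreen: HP1-beta (50 nM) preformed 30 min with biotin-H3(1-18)K9me3 peptide (50 nM) in PBS pH 7.4, 0.01% Tween-20. Compound added for 30 min at RT, then streptavidin donor/nickel chelate acceptor beads (10 ug/mL) for 30 min.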
BAZ2B block = qHTS Assay for Inhibitors of BAZ2B; Potency, µM (doses to about 114 µM), without a hit: at the top dose activity change, negative = inhibition, usual class: inhibitors; AlphaScreen BAZ2B-H3K14Ac peptide displacement; Bromodomain adjacent to zinc finger domain protein 2B (Homo sapiens), Q9UIF8; 360,000 tested, 4.4% active; further: on the % scale 0 is the no-effect control and ±100 the full control effect; nearly all actives have a fitted effect of over 60% in size
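AlphaScreen luminescence quantifies BAZ2B engagement of H3K14Ac peptide; the protein and biotinylated peptide are both at 50 nM final, buffer PBS pH 7.4 with 0.01% Tween-20, all steps at room temperature.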
* = called active by the depositor; ? = inconclusive; . = no result shown; [ ] = dose if it differs, or a comment. The call rests on the fitted dose curve; in most records, active means well fitted inhibition curve with a large enough effect; inconclusive means small, poorly fitted or top-dose-only effect; inactive means no such curve, though single readings can be large or run the other way. Potency means the concentration at half of the fitted maximal effect.

SMILES | JMJD2A Tudor | G9a block | L3MBTL1 inh | HP1b binding inh | BAZ2B block
CCc1ccc(S(=O)(=O)NCc2nc3cccnc3n2Cc2ccccc2Cl)cc1 | -9.7% | -5.9%[59 µM] | . | 27.2%[57 µM] | 5.7%
CCCCOC(=O)Nc1ccc(S(=O)(=O)Nc2cc(C)nc(C)n2)cc1 | -15.2% | 11.1%[59 µM] | 4.9% | 26.7% | 12.0%
CCc1ccc(NC(=O)C2CCN(S(=O)(=O)c3cccc(-c4noc(C)n4)c3)CC2)cc1 | -21.3% | -0.4%[59 µM] | . | 8.5% | -5.4%
COc1ccc(/C=C(\NC(=O)/C=C/c2ccco2)C(=O)NCCc2nc3ccccc3[nH]2)cc1 | ? | ? | -14.1% | ? | 50.1µM*
CC(=O)Nc1ccc(SCCN2CCN(C)CCC2=O)cc1 | -13.8% | . | . | 34.3% | .
CC(OC(=O)CCN=C1NS(=O)(=O)c2ccccc21)C(=O)N(C)c1ccccc1 (centres undefined) | -11.7% | -0.5% | 1.8% | 10.6% | -4.7%
CCCN1CNc2c(c(=O)[nH]c(=S)n2CCc2cccc(Cl)c2)C1 | -12.9% | . | . | 28.3% | .
CCS(=O)(=O)C1=NN2C(=N)/C(=C\c3ccc(OC(=O)c4ccco4)c(Br)c3)C(=O)N=C2S1 | . | -17.5%[59 µM] | . | . | 50.1µM*
O=C(c1ccc2c3c(cccc13)CC2)C1CCCN(C(=O)c2cccnc2)C1 (centres undefined) | -25.5% | ? | -8.5% | 33.0% | -24.9%
CC(C)c1ccc(NC2(C#N)C(=O)Nc3ccccc32)cc1 (centres undefined) | ? | 70.8µM* | -3.3% | 10.9% | ?
Cn1nnc(NC(=S)NC(=O)Cc2ccccc2)n1 | 22.4µM* | 2.82µM* | 8.6% | 79.4µM* | 35.5µM*
Cc1cc(C)c(C(=O)COC(=O)c2cc([N+](=O)[O-])ccc2N2CCOCC2)cc1C | -25.7% | 15.8µM* | -0.9% | 17.7% | -25.1%
O=C(NC(Cc1ccccc1)C(=O)O)/C(=C/c1ccc(Cl)cc1)NC(=O)c1ccco1 (centres undefined) | -10.0% | 50.1µM* | . | 0.2% | -1.2%
COCCCNC(=S)NNC(=S)Nc1cccc(Cl)c1 | 3.16µM* | . | 42.3% | -12.0% | -26.0%
CC1(C)CC(=O)C2=C(C1)OC1=C(C(=O)CC(C)(C)C1)C2c1ccc(O)cc1O | -24.8% | 2.82µM* | -7.2% | 2.0% | ?
O=S(=O)(NCC(c1ccc2c(c1)OCO2)N1CCOCC1)c1ccccc1 (centres undefined) | -1.4% | -2.0% | -1.0% | 18.1% | 9.2%
CCCCSCCCNC(=O)CN1C(=O)COc2ccc(S(=O)(=O)N3CCCC3)cc21 | -2.7% | 8.2%[59 µM] | . | 39.7% | -18.2%
CN(C)c1ccc(Cl)cc1N | -4.9% | 25.1µM* | -10.4% | 36.1% | ?
COc1ccc(Nc2nc(NN)nc(Nc3ccc(OC)cc3)n2)cc1 | 44.7µM* | -1.2% | ? | 15.3% | 25.1µM*
Cc1ccc(CNC(=O)CSCc2nc(-c3cccc(C)c3)oc2C)cc1 | -9.4% | -34.1%[59 µM] | . | 20.1% | 0.1%
COC(=O)CN=Cc1c(O)n(-c2ccc(Cl)cn2)c(=O)c2ccccc12 | -11.5% | -2.4% | 4.4% | 23.8% | -1.4%
Cn1c(/C=N/Nc2nc3ccccc3[nH]2)nc2ccccc21 | ? | -42.3% | -28.1% | 20.9% | 31.6µM*
CC(=O)Nc1cccc(N2CCCC2=O)c1 | -5.8% | -5.3%[59 µM] | -8.3%[11.4 µM] | 0.1% | 3.3%
CC(C)c1ccc(N2C(=O)CC(NNC(=O)c3cccnc3)C2=O)cc1 (centres undefined) | -3.2% | 56.2µM* | -6.2% | 39.8% | -21.1%
Cc1cccc(CNC(=O)Cn2ccc3cc(S(=O)(=O)N4CCC(C)CC4)ccc32)c1 | -3.1% | -25.7%[59 µM] | . | 30.5% | -15.6%
CCOc1cc(C2Nc3ccccc3C(=O)N2Cc2ccco2)ccc1OCc1ccccc1Cl (centres undefined) | -16.9%[57.1 µM] | . | . | 11.0%[57 µM] | .
CCc1nn(CCCC(=O)NCc2ccc(OC)c(OC)c2)c(=O)c2cc3occc3n12 | 3.6% | 9.3%[59 µM] | . | 30.0% | -1.1%
